Key:
Assay in all cases: PBM binding z-score (relative to random genomic background probes); higher = stronger binding; sequences stand for … in GC…GCGATTGACAGCGTAGAATGAAGG
[1] = test system: FXR:RXRa (NR concentration 270 nM, RXRa partner concentration 90 nM)
In short: (§1)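 Random background probes are the reference for binding z-scores. These scores derive from regression-normalized fluorescence on custom Agilent 4×180K protein-binding microarrays incubated 1 h with ligand-free nuclear receptor dimers. Binding was detected with antibodies against each partner (one per run).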

[2] = test system: LXRa:RXRa (NR concentration 270 nM, RXRa partner concentration 90 nM)
In short: as §1

[3] = test system: LXRa homodimer (NR concentration 270 nM)
In short: as §1

[4] = test system: LXRb:RXRa (NR concentration 270 nM, RXRa partner concentration 90 nM)
In short: as §1

[5] = test system: LXRb homodimer (NR concentration 270 nM)
In short: as §1

[6] = test system: PPARa:RXRa (NR concentration 270 nM, RXRa partner concentration 90 nM)
In short: as §1

[7] = test system: PPARg:RXRa (NR concentration 180 nM, RXRa partner concentration 90 nM)
In short: as §1

[8] = test system: PPARg:RXRa 270nM:90nM, anti-RXR (NR concentration 270 nM, RXRa partner concentration 90 nM)
In short: as §1

[9] = test system: PPARg:RXRa 30nM:10nM, anti-RXR (NR concentration 30 nM, RXRa partner concentration 10 nM)
In short: as §1

[10] = test system: PPARg:RXRa 90nM:30nM, anti-RXR (NR concentration 90 nM, RXRa partner concentration 30 nM)
In short: as §1

[11] = test system: PPARg:RXRa DBDmut IVT, anti-RXR (DBD mutation: RXRa K156A/R161A, NR concentration 270 nM, RXRa partner concentration 90 nM)
In short: as §1

[12] = test system: PPARg:RXRa IVT, anti-PPARg (NR concentration 270 nM, RXRa partner concentration 90 nM)
In short: as §1

[13] = test system: PPARg DBDmut:RXRa IVT, anti-PPARg (DBD mutation: PPARg1 K132A/R137A, NR concentration 270 nM, RXRa partner concentration 90 nM)
In short: as §1

[14] = test system: PPARg DBDmut IVT, anti-PPARg (DBD mutation: PPARg1 K132A/R137A, NR concentration 270 nM)
In short: as §1

[15] = test system: PPARg homodimer (NR concentration 180 nM)
In short: as §1

[16] = test system: PXR:RXRa (NR concentration 270 nM, RXRa partner concentration 90 nM)
In short: as §1

[17] = test system: PXR homodimer (NR concentration 270 nM)
In short: as §1

[18] = test system: RARa:RXR (NR concentration 270 nM, RXRa partner concentration 90 nM)
In short: as §1

[19] = test system: RARa homodimer (NR concentration 270 nM)
In short: as §1

[20] = test system: RARb:RXRa (NR concentration 270 nM, RXRa partner concentration 90 nM)
In short: as §1

Sequence | PBM binding z-score [1] | PBM binding z-score [2] | PBM binding z-score [3] | PBM binding z-score [4] | PBM binding z-score [5] | PBM binding z-score [6] | PBM binding z-score [7] | PBM binding z-score [8] | PBM binding z-score [9] | PBM binding z-score [10] | PBM binding z-score [11] | PBM binding z-score [12] | PBM binding z-score [13] | PBM binding z-score [14] | PBM binding z-score [15] | PBM binding z-score [16] | PBM binding z-score [17] | PBM binding z-score [18] | PBM binding z-score [19] | PBM binding z-score [20]
CGAACGTGGGCATGAGTTGATAGCAAATGCCGAT | -0.892 | -0.876 | -1.04 | -0.998 | -1.27 | -1.82 | 0.51 | -0.55 | -0.697 | -0.428 | -0.469 | -0.859 | -1.14 | -1.08 | -1.28 | -0.855 | -0.719 | -1.12 | -0.791 | -0.401
AGTCAGAGTTCACTAGGTAACGTAAGATTCAGCT | 4.41 | 4.52 | 2.25 | 2.64 | 0.624 | 4.54 | 5.57 | 5.35 | 2.12 | 4.4 | 2.59 | 4.05 | 1.02 | 0.611 | 2.37 | 4.41 | 3.8 | 2.72 | 0.385 | 3.97
ATATGTAGGTTAAGGGTGATTCAGGTTGGTTCGC | 0.984 | 1.63 | 0.808 | 1.73 | 0.807 | 4.98 | 9.36 | 8.2 | 8.53 | 9.45 | 7.67 | 6.98 | 1.59 | 1.38 | 3.75 | 1.63 | 1.19 | 1.72 | 1.64 | 1.54
ACTAGCAGGCCAAGTTTGGGTCAGTCAAACAAAG | 0.028 | -0.244 | -0.318 | -0.0247 | -0.904 | 0.619 | -0.396 | -0.173 | -0.835 | -0.45 | 0.456 | 0.754 | -0.643 | -0.95 | -0.103 | 0.0962 | -0.463 | 0.649 | -0.408 | 1.21
CCTACTGGGCCAAGGTCAGTGATCAGTCAAAGCA | 0.749 | 0.797 | 0.0206 | 0.924 | -0.982 | 2.46 | 2.73 | 3.3 | 0.671 | 2.45 | 3.15 | 4.03 | 0.453 | -1.43 | 1.3 | 1.14 | -0.136 | 1.75 | -0.243 | 2.89
TCATTTAGGTAAACAGGTGAAAGTCCGTAAGTTA | 1.47 | 1.13 | 0.719 | 1.04 | 0.705 | 2.37 | 2.24 | 3.73 | 4.42 | 3.99 | 3.9 | 3.97 | 1.38 | 1.49 | 1.97 | 1.01 | 0.929 | 1.52 | 1.74 | 1.08
ACTAGCAGGCCAAGTTTGCGTCACTCAAACAAAG | -0.42 | -0.547 | -0.38 | -0.386 | -0.402 | -0.395 | -0.346 | -0.378 | -0.74 | -0.227 | 0.769 | 0.225 | 0.102 | -0.27 | -0.265 | -0.294 | -0.479 | -0.264 | -0.243 | 0.486
TATACAGGGTCAAAAGCCAGAGTACGAATGTCGA | 5.93 | 5.72 | 1.74 | 4.3 | 2.65 | 5.48 | 6.57 | 6.01 | 3.42 | 5.08 | 1.58 | 3.89 | 1.82 | 1.55 | 1.9 | 3.49 | 0.526 | 4.49 | 0.877 | 3.73
TCATAAAGGTAAAAGGTGAAAGTCGGTGTGGTAA | 3.11 | 2.59 | 0.231 | 2.75 | 0.0475 | 5.08 | 6.24 | 6.25 | 6.38 | 6.73 | 3.49 | 3.5 | 0.634 | 0.86 | 2.26 | 2.56 | 0.65 | 4 | 1.25 | 2.54
CCGACTGGGGCAGAAGGGTTACCATACCATCCGG | -0.34 | -0.358 | -0.422 | -0.143 | -0.958 | 0.847 | 1.13 | 1.14 | -0.416 | 0.389 | 1.09 | 1.56 | -0.531 | -1.22 | 0.108 | -0.0806 | -0.804 | 0.392 | -0.582 | 0.984
ACTGACAGGTGATGAAGGTAACTCAGGCTATCAT | -0.15 | -0.398 | -0.445 | -0.455 | -0.408 | -0.0489 | 0.472 | 0.0848 | 0.0417 | 0.219 | 0.252 | 0.675 | 0.404 | -0.0306 | -0.378 | -0.393 | -0.233 | -0.039 | 0.284 | 0.224
ATATGTAGGTTAAGGGACATTCAGGTTGGTTCGC | 0.93 | 1.06 | 0.514 | 0.945 | 0.703 | 3.79 | 6.5 | 6.51 | 4.44 | 6.65 | 6.93 | 6.99 | 1.67 | 1.87 | 1.9 | 0.934 | 0.687 | 1.15 | 1.63 | 1.57
CCTTACGGGTCACGAGGTTATTGCACGACGAGCG | 6.84 | 4.54 | 0.946 | 4.15 | 0.296 | 6.08 | 7.34 | 6.45 | 3.32 | 5.41 | 4.41 | 5.61 | 1.02 | 0.757 | 3.66 | 4.88 | 0.56 | 6.61 | 1.28 | 4.57
